Assay outcomes deposited in PubChem BioAssay by several laboratories.
GLD-1 RNA inh: GLD-1/TGE RNA complex disruptors, primary screen, biochemical, fluorescence polarization. purified GLD-1 + fluorescein TGE RNA. inhibition, % at 5.96 µM. hit rate 0.44% among 320,000;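 active = percent inhibition above a per-plate cutoff, the plate mean of test compounds plus 3 SD, cut at about 30% in these data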;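 also: 0% = DMSO wells with GLD-1 and probe and 100% = wells lacking GLD-1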
Bcl-xL primary: inhibitors of human Bcl-xL, primary screen, biochemical, fluorescence polarization, HTS. Bcl-2-like protein 1 (Homo sapiens), Q07817. GST-Bcl-xL / FITC-Bim BH3 peptide fluorescence polarization. inhibition, % at 10.9 µM. hit rate 0.7% among 320,000;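 active = inhibition above the mean of all tested compounds plus 3 SD, cutoff set per campaign, cut at about 30% in these data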;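 also: 0% = DMSO wells and 100% = unlabeled Bim-BH3 peptide competitor; inhibitors lower millipolarization by displacing the labeled peptide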
MCL1-BIM inh: inhibitors of MCL1 binding to BIM-BH3, primary screen, biochemical, fluorescence polarization; inhibition, % at 10.9 µM; GST-MCL1 / FITC-Bim-BH3 fluorescence polarization; hit rate 0.68% among 320,000;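 active = inhibition above the mean inhibition of all tested compounds plus 3 SD, set per campaign, cut at about 40% in these data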;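 also: 0% = DMSO wells and 100% = unlabeled Bim-BH3 peptide control; higher means more loss of mP so more displacement of Bim peptide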
Target sequence (Q07820 whole entry, looked up): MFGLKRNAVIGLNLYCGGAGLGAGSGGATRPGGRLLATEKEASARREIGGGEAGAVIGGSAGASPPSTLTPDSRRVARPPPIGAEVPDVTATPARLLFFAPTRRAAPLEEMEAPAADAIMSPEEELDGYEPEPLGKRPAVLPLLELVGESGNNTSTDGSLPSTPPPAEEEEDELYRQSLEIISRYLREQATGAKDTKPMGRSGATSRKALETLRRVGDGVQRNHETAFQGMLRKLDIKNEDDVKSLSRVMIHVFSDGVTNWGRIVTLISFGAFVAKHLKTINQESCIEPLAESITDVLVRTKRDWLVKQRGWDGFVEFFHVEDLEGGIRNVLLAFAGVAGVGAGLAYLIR
MEX-5 binding: MEX-5 zinc finger RNA-binding disruptors – biochemical, C. elegans, fluorescence polarization, MLPCN library, primary screen; Zinc finger protein mex-5 (Caenorhabditis elegans), Q9XUB2; MEX-5/FITC-TCR2 RNA binding; stronger effect = lower value; activity score (negative = inhibition of binding), % at 10 µM; hit rate 0.38% among 300,000; AID 1832, 2009;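 active = inhibition past about -25% in most replicates, and total fluorescence under double the plate's negative control median, limit read from the data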;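 also: 0% = DMSO and -100% = 5 µM competing unlabeled TCR2 RNA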
eLon inh: inhibitors of E. coli Lon protease, primary screen, biochemical, fluorescence polarization | P0A9M0 | purified E. coli Lon protease | inhibition, % at 7.94 µM | hit rate 0.42% among 360,000 | AID 602123, 2011; in the data active = inhibition above about 13%, passing the limit was not always enough;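 also: 0% = enzyme with probe and DMSO and 100% = no enzyme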
The depositor's hits bear a star; ? = inconclusive; · = not tested or not shown. In the library only some 1.4% were active in any assay of this set; here they are far more common.

SMILES	GLD-1 RNA inh	Bcl-xL primary	MCL1-BIM inh	MEX-5 binding	eLon inh
CCN1CCN(Cc2ccc(NC(=O)c3ccc(C)c(/C=C/c4cnc(Nc5cc(N6CCNCC6)nc(C)n5)cn4)c3)cc2C(F)(F)F)CC1	-148	38*	17	27	-151
Cc1ccnn1CCC(=O)O	12	1	1	1	5
Cc1cccc(N2CCN(C(=O)COc3cc(=O)n(C)c4ccccc34)CC2)c1C	3	8	3	2	-8
Cc1cc(C)nc(NN2C(=O)C=CC2=O)n1	2	9	8	-29*	-6
CCN(CC)C(=O)CN1CCC(n2c(C)nc3cc(C(F)(F)F)ccc32)CC1	11	31*	34	-10	-14
CSc1nnc(N2C(=O)C(O)=C(C(=O)c3ccco3)C2c2cccc(Cl)c2)s1 (configuration not stated)	37*	39*	33	-26*	-13
Cc1cc(=O)oc(C)c1C(=O)Nc1ccc2nsnc2c1	-6	4	10	-3	-5
O=C(c1ccccc1)c1nn(-c2ccccc2)c(=O)cc1C(F)(F)F	-2	8	-3	2	-3
COc1ccc(-c2ccc(/C=N/N3C(=O)C4C5C=CC(C6CC56)C4C3=O)o2)c([N+](=O)[O-])c1 (configuration not stated)	20	31*	39	2	4
N=c1c(C(=O)NCc2ccc(F)cc2)cc2c(=O)n3ccccc3nc2n1Cc1cccnc1	3	41*	39	?	-12
Nc1nnc(CC(=O)N/N=C/c2cccc([N+](=O)[O-])c2)s1	0	8	3	2	0
N#Cc1ccccc1OCCN1C(=O)c2ccccc2C1=O	11	6	10	2	3
Nc1c(N2CCCC2)cc(Cl)c2nonc12	5	50*	34	-1	4
COc1ccccc1CCNC(=O)c1ccc2nc[nH]c2c1	-3	9	11	3	-9
O=C(CCOc1ccccc1)Nc1ccccc1F	-2	2	2	0	2
COc1ccc2cc(CCNS(=O)(=O)c3c(C)cc(C)cc3C)c(=O)[nH]c2c1	15	-3	-2	-4	-19
C=CCn1c(SCC(=O)N(CC)C2CCS(=O)(=O)C2)nc2ccccc2c1=O (configuration not stated)	-4	-35	-29	0	-9
O=C1C2C3C=CC(C3)C2C(=O)N1CNc1ccc(O)cc1 (configuration not stated)	15	30*	34	-1	·
Cc1ccc(NC(=O)NC(=O)COC(=O)c2ccc(O)cc2O)c(C)c1	·	·	·	·	2
CCOC(=O)C1=C(C)OC(N)=C(C#N)C1c1ccc(C)s1 (configuration not stated)	22	31*	30	-2	5
CN(C)CCNc1oc(COc2ccc(Cl)cc2Cl)nc1C#N	26	34*	42*	-2	13
Cc1ccc(S(=O)(=O)c2cc3c(=O)n4ccccc4nc3n(CCc3ccccc3)c2=N)cc1	4	0	-4	-32*	-1
COC(=O)c1ccc(OC(=O)c2ccccn2)cc1	6	-4	-2	2	-9
Cc1ccc(NC(=O)CCS(=O)(=O)c2cc3c(cc2Cl)NC(=O)CO3)cc1	4	5	2	-26*	-4
COc1ccc(C(=O)OCC(=O)NC23CC4CC(CC(C4)C2)C3)c(O)c1	·	·	·	·	-5
SMILES	GLD-1 RNA inh	Bcl-xL primary	MCL1-BIM inh	MEX-5 binding	eLon inh
COC(=O)CCC(=O)OC1(C)C(=O)C2=CN(CCCOC(C)C)C(c3ccc(OC)cc3)=CC2=C(Br)C1=O (configuration not stated)	26	42*	45*	?	6
CCSc1nc2sc3c(c2c(=O)[nH]1)CC(C)(CC)OC3 (configuration not stated)	6	3	6	0	12
O=c1oc2ccc3ccccc3c2cc1-c1nc2ccccc2o1	6	15	5	-76*	-25
Nc1nn(S(=O)(=O)c2ccccc2)cc1-c1ccc([N+](=O)[O-])cc1	1	6	7	1	-2
N[C@H]1C(O)O[C@H](CO)[C@@H](O)[C@@H]1O (some centres not stated)	-1	7	-1	-6	9
Cc1ccc(N/C=C2/Sc3ccccc3NC2=O)cc1	-61	5	5	-54*	-14
Cc1nc2cc(N)ccc2n1C1CCCCC1	1	0	4	-39*	-3
CCOC(=O)C1=C(C)NC(=O)/C1=C\N(C)C	21	38*	31	-3	-3
Cc1nn(CC(=O)NC(C)CCc2ccccc2)c(=O)c2nn(-c3ccccc3)c(C)c12 (configuration not stated)	-2	1	1	-2	2
CCOc1cc(/C=C(\C#N)c2nc3ccccc3[nH]2)ccc1OC(C)C(=O)O (configuration not stated)	-8	6	1	-30*	-29
COc1ccc2c(c1)c(/C=C/c1cc[n+](C)cc1)cn2C	58*	-31	-72	?	-305
NC(=O)c1c(NC(=O)C2CCCO2)sc2c1CCC2 (configuration not stated)	1	-3	5	0	-1
CCOc1ccc(C(=O)OCC(=O)NCCCc2ccccc2)cc1	6	116*	-1	0	8
COc1ccccc1C(=O)NCC(c1cccs1)N1CCc2ccccc21 (configuration not stated)	5	0	4	4	-2
CCOC(=O)C(=O)C1=CN(Cc2ccccc2)C=C(C#N)C1	25	43*	47*	1	7
COc1ccc(-c2nn(-c3ccccc3)cc2/C=C2/SC(=S)N(CCC(=O)O)C2=O)cc1	-13	6	2	2	-4
CC1=NN(c2ccc(C(=O)O)c(N)c2)C(=O)C1	-2	21	20	-39*	-7
Oc1c(C=Nc2ccccc2Cl)[nH]c2ccccc12	12	39*	28	-29*	9
CCc1c(C)nc(SCC(=O)c2cccs2)c(C#N)c1C	-24	-1	-7	-34*	-44
CC(=O)Oc1cc2c3c(c1)/C(=C1/SC(=S)NC1=O)C(=O)N3C(C)(C)C=C2C	9	50*	10	1	3
O=C1CCCN1CCCNS(=O)(=O)c1ccc(Cl)c(C(=O)N2CCOCC2)c1	7	-2	-1	2	-1
Oc1ccc(/C=N\Nc2cc(N3CCOCC3)nc(N3CCOCC3)n2)c(O)c1	3	5	8	-8	7
